Values joined by “and” are separate entries in the source; they are usually repeats but may differ in a detail not shown here. Identical values can stand only once. Records with an inconclusive call do not appear. A call without a number means that no potency is given here. Active and inactive are the calls of the source. Unless noted, calls follow the shape of the dose curve; as a rule, active = well fitted curve in the direction sought with a large enough effect in the repeat runs; inconclusive = weak or mixed curves; inactive = no such curve, though single readings can be large; an effect the other way counts as inactive or inconclusive.
Columns and labels:
[1] = biological target: Acetylcholinesterase (Homo sapiens) (UniProt P22303); experiment: Acetylcholinesterase (AChE) small molecule antagonists: enzyme-based qHTS assay (AID 1347397; calls by dose curve; also: nearly all actives have a fitted effect of over 55% in size; also: potency is read from the fitted curve at half-maximal effect); details: Potency: AChE enzyme activity inhibition; outcome: AChE enzyme activity inhibition
Method in brief: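 Compound or DMSO vehicle was pin-transferred onto recombinant human AChE (50 mU/mL as dispensed) and left 30 min at room temperature. Acetylthiocholine with DTNB then started the reaction, read colorimetrically 10 min later.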

[2] = biological target: Acetylcholinesterase (Homo sapiens) (UniProt P22303); experiment: Acetylcholinesterase (AChE) small molecule antagonists: fluorescence cell-based qHTS assay (AID 1347398; calls by dose curve; also: nearly all actives have a fitted effect of over 50% in size; also: potency is read from the fitted curve at half-maximal effect); details: Potency: AChE activity; outcome: AChE activity
Method in brief: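 Using neuroblastoma SH-SY5Y cells as the enzyme source, test chemicals are preincubated 30 min at 37 C; AChE-driven acetylthiocholine cleavage is then quantified by thiocholine-dependent Thiolite Green fluorescence after 40 min at room temperature.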

[3] = biological target: Acetylcholinesterase (Homo sapiens) (UniProt P22303); experiment: Acetylcholinesterase (AChE) small molecule antagonists: enzyme-based qHTS assay with human liver microsomes (AID 1347399; calls by dose curve; also: nearly all actives have a fitted effect of over 60% in size; also: potency is read from the fitted curve at half-maximal effect); details: Potency: qHTS inhibition; outcome: qHTS inhibition
Method in brief: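 Recombinant human AChE (50 mU/mL in the enzyme mix) and human liver microsomes (0.25 mg/mL final) were preincubated with compound and NADPH (0.25 mg/mL final) for 30 min at 37 C. Acetylthiocholine/DTNB was then added; thiocholine was read colorimetrically after 10 min at room temperature.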

[4] = biological target: Cytochrome P450 2D6 (Homo sapiens) (UniProt P10635); experiment: Cytochrome P450 Family 2 Subfamily D Member 6 (CYP2D6) small molecule antagonists: luciferase reporter qHTS assay (AID 1671196); also: nearly all actives have a fitted effect of over 50% in size; also: potency is read from the fitted curve at half-maximal effect
Method in brief: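 Enzyme and proluciferin substrate were first combined with test chemical for 10 min at room temperature. Adding NADPH regeneration solution started a 1 h reaction, stopped with luciferin detection reagent and read by luminescence 20 min later.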

[5] = biological target: Cytochrome P450 2C19 (Homo sapiens) (UniProt P33261); experiment: Cytochrome P450 Family 2 Subfamily C Member 19 (CYP2C19) small molecule antagonists: luciferase reporter qHTS assay (AID 1671197); also: nearly all actives have a fitted effect of over 65% in size; also: potency is read from the fitted curve at half-maximal effect
Method in brief: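 Inhibition of CYP2C19 was scored from loss of luminescence in a P450-Glo proluciferin substrate assay, NADPH-started and run 1 h at 37C, with ketoconazole as positive control.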

[6] = biological target: Cytochrome P450 1A2 (Homo sapiens) (UniProt P05177); experiment: Cytochrome P450 Family 1 Subfamily A Member 2 (CYP1A2) small molecule antagonists: luciferase reporter qHTS assay (AID 1671199); also: nearly all actives have a fitted effect of over 50% in size; also: potency is read from the fitted curve at half-maximal effect
Method in brief: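 Compounds were incubated with CYP1A2 and a luminogenic proluciferin substrate for 10 min at room temperature before the reaction was started with NADPH regeneration solution. After 1 h, detection reagent was added and light output, proportional to CYP activity, was recorded.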

[7] = biological target: Voltage-gated inwardly rectifying potassium channel KCNH2 (Homo sapiens) (UniProt Q12809); experiment: Human Ether-a-go-go-Related Gene (hERG) channel small molecule antagonists: fluorescence cell-based qHTS assay (AID 1671200);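 also: hERG-expressing U2OS cells given a thallium stimulus after FluxOR II dye loading; series mostly up to about 77 µM; nearly all actives have a fitted effect of over 50% in size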
Method in brief: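 First, 1000 cells per well are seeded and cultured overnight at 37 C. Next, FluxOR II dye is loaded for 1 h at room temperature, protected from light. After 10 more minutes, stimulus is added and fluorescence is read.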

[8] = biological target: Cytochrome P450 3A4 (Homo sapiens) (UniProt P08684); experiment: Cytochrome P450 Family 3 Subfamily A Member 4 (CYP3A4) small molecule antagonists: luciferase reporter qHTS assay (AID 1671201); also: nearly all actives have a fitted effect of over 50% in size; also: potency is read from the fitted curve at half-maximal effect
Method in brief: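 Enzyme and proluciferin substrate are mixed with test chemicals for 10 min, then NADPH regeneration system drives turnover for 1 h at room temperature. A detection reagent halts the reaction; luminescence after 20 min gives relative activity.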

[9] = biological target: Cytochrome P450 2C9 (Homo sapiens) (UniProt P11712); experiment: Cytochrome P450 Family 2 Subfamily C Member 9 (CYP2C9) small molecule antagonists: luciferase reporter qHTS assay (AID 1671198); also: nearly all actives have a fitted effect of over 50% in size; also: potency is read from the fitted curve at half-maximal effect
Method in brief: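 CYP2C9 activity was measured with a P450-Glo proluciferin substrate. Enzyme–substrate mix was held with compound for 10 min at room temperature, then NADPH regeneration solution was added for 1 h at 37C. Luciferin product was read as luminescence.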

Cytochrome P450 2D6 (Homo sapiens), sequence (P10635 whole entry, looked up): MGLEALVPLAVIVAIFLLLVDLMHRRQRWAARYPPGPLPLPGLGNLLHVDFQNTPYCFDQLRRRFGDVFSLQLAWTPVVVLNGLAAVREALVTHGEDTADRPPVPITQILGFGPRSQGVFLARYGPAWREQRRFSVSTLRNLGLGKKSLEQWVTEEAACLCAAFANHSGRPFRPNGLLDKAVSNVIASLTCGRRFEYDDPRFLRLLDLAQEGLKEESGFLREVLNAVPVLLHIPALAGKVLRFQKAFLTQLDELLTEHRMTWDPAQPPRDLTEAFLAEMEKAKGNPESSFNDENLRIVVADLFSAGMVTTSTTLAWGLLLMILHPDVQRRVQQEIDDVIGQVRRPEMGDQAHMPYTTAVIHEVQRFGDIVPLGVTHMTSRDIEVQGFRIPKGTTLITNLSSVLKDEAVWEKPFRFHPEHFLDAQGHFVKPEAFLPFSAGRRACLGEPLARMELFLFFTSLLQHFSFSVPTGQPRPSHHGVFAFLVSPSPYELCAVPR
Voltage-gated inwardly rectifying potassium channel KCNH2 (Homo sapiens), sequence (Q12809 whole entry, looked up): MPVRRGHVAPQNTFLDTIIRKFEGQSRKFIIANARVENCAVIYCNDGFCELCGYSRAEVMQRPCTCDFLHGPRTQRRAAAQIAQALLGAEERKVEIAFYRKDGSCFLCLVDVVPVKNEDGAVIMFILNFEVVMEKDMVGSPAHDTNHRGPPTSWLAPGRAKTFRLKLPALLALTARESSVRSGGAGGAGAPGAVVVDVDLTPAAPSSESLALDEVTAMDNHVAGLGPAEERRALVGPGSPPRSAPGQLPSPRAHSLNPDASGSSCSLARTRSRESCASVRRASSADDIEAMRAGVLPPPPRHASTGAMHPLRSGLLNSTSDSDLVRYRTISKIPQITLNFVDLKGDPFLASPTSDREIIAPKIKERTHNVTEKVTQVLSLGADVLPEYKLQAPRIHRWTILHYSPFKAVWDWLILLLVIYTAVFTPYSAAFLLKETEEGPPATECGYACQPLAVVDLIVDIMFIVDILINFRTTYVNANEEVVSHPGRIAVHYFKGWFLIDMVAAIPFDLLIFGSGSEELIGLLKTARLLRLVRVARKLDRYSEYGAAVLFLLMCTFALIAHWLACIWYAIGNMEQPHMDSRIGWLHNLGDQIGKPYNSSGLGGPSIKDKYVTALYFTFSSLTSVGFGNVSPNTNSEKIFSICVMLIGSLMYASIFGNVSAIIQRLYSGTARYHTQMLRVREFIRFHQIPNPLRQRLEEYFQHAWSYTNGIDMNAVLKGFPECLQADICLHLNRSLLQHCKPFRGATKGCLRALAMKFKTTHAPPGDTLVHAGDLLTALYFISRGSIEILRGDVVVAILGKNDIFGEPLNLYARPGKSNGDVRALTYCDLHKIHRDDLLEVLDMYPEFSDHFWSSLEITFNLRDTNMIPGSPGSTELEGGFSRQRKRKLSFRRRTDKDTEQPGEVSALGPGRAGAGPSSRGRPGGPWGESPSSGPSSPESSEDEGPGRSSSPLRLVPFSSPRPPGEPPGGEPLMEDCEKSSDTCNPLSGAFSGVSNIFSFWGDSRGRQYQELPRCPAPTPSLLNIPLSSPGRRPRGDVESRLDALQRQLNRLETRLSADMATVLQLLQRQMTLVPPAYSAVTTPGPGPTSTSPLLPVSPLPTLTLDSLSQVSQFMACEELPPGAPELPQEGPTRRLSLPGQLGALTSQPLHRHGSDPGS
Cytochrome P450 3A4 (Homo sapiens), sequence (P08684 whole entry, looked up): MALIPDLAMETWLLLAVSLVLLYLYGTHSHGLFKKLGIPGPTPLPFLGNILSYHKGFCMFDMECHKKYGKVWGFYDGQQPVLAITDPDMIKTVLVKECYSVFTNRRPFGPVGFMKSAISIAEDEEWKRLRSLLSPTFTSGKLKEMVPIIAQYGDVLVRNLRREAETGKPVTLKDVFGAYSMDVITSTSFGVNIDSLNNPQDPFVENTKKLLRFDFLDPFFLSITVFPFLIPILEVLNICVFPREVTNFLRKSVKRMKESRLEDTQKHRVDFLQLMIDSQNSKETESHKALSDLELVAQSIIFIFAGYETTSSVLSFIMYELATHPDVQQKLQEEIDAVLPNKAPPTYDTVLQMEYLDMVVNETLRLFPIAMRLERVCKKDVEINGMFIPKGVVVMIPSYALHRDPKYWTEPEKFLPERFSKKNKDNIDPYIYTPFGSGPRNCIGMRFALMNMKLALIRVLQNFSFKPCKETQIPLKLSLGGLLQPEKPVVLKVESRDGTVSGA
Cytochrome P450 1A2 (Homo sapiens), sequence (P05177 whole entry, looked up): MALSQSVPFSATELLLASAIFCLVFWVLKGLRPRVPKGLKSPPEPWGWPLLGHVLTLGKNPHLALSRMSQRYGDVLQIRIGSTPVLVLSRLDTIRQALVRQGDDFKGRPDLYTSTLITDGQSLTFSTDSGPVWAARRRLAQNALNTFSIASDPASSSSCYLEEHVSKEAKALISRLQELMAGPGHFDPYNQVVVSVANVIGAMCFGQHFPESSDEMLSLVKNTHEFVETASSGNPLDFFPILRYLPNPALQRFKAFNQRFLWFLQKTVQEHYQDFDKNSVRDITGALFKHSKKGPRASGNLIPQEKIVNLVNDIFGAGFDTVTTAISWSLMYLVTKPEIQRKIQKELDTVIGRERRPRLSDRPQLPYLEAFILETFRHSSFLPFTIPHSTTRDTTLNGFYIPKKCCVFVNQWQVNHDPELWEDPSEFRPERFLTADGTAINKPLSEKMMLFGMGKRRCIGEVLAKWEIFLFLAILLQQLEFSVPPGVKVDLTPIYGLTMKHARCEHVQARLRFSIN
Cytochrome P450 2C9 (Homo sapiens), sequence (P11712 whole entry, looked up): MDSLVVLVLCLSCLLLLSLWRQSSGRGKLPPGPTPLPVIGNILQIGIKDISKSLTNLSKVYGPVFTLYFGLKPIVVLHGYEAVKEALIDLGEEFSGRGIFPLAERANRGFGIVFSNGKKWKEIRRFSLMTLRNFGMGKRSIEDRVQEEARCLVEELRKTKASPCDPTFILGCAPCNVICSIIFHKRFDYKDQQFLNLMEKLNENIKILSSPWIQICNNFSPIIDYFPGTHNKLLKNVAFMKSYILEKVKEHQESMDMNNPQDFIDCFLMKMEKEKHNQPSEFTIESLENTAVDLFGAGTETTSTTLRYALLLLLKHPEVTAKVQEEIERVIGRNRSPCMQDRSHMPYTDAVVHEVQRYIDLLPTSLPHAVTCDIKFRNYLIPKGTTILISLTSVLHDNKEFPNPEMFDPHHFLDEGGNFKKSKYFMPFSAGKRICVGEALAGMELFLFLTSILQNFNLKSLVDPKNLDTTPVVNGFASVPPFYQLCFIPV
Cytochrome P450 2C19 (Homo sapiens), sequence (P33261 whole entry, looked up): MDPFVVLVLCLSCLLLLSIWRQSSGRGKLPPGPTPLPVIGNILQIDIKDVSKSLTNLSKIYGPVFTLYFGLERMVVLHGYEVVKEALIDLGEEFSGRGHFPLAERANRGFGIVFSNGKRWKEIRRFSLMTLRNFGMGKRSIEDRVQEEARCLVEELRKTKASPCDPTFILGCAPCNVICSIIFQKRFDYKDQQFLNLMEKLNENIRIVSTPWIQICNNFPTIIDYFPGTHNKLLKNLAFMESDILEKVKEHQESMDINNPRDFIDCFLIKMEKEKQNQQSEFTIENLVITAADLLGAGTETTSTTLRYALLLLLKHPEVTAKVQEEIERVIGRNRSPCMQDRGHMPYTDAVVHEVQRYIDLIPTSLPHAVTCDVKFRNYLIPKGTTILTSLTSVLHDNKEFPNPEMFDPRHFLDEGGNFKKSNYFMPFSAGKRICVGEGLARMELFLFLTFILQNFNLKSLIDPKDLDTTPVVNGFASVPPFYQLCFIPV
Acetylcholinesterase (Homo sapiens), sequence (P22303 whole entry, looked up): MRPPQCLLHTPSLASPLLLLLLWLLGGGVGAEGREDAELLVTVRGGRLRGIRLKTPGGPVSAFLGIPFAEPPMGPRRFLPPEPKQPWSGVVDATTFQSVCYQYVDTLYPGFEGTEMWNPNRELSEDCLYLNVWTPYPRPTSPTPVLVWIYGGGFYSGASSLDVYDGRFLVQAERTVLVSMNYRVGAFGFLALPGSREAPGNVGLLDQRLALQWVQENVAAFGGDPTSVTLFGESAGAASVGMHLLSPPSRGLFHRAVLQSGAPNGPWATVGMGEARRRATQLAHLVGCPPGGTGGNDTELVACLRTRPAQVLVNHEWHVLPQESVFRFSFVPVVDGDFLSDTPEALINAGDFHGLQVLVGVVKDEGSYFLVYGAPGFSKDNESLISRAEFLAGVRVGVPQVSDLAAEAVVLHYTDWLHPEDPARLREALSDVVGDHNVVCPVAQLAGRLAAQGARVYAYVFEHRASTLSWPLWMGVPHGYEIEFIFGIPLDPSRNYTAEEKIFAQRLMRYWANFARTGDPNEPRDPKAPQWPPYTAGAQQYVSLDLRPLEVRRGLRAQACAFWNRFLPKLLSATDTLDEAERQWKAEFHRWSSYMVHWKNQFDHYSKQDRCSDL

## CC(C)c1ccc(O)cc1
[1]
  Potency: inactive
[2]
  Potency: inactive
[3]
  Potency: inactive
[4]
  Potency: inactive
[5]
  Potency: inactive
[6]
  Potency: 22.4 µM (active)
[7]
  Potency: inactive
[8]
  Potency: inactive

## CCCCOC(C)=O
[1]
  Potency: inactive
[2]
  Potency: inactive
[3]
  Potency: inactive
[4]
  Potency: inactive
[5]
  Potency: inactive
[9]
  Potency: inactive
[7]
  Potency: inactive
[8]
  Potency: inactive

## CN(C)CCN(C)C
[1]
  Potency: inactive
[2]
  Potency: inactive
[3]
  Potency: inactive
[4]
  Potency: inactive
[5]
  Potency: inactive
[9]
  Potency: inactive
[7]
  Potency: inactive
[8]
  Potency: inactive

## CC(C)(N)Cc1ccccc1Cl
[1]
  Potency: inactive
[2]
  Potency: inactive
[3]
  Potency: inactive
[4]
  Potency: 4.36 µM (active)
[5]
  Potency: inactive
[9]
  Potency: inactive
[7]
  Potency: inactive
[8]
  Potency: inactive

## CCCCCCC1CCOC1=O (stereo not drawn)
[1]
  Potency: inactive
[2]
  Potency: inactive
[3]
  Potency: inactive
[4]
  Potency: inactive
[5]
  Potency: 39.9 µM (active)
[9]
  Potency: inactive
[7]
  Potency: inactive
[8]
  Potency: inactive

## O=CCCl
[1]
  Potency: inactive
[2]
  Potency: inactive
[3]
  Potency: inactive
[4]
  Potency: inactive
[5]
  Potency: inactive
[6]
  Potency: inactive
[7]
  Potency: inactive
[8]
  Potency: inactive

## O=C(Cl)C(Cl)Cl
[1]
  Potency: inactive
[2]
  Potency: inactive
[3]
  Potency: inactive
[4]
  Potency: inactive
[5]
  Potency: inactive
[9]
  Potency: inactive
[7]
  Potency: inactive
[8]
  Potency: inactive

## CCCCCCCC(=O)Cl
[1]
  Potency: inactive
[2]
  Potency: inactive
[3]
  Potency: inactive
[4]
  Potency: inactive
[5]
  Potency: 40.3 µM (active)
[6]
  Potency: inactive
[7]
  Potency: inactive
[8]
  Potency: inactive

## CCOC1Oc2ccc(OS(C)(=O)=O)cc2C1(C)C (stereo not drawn)
[1]
  Potency: inactive
[2]
  Potency: inactive
[3]
  Potency: inactive
[4]
  Potency: 35.3 µM (active)
[5]
  Potency: 3.96 µM (active)
[9]
  Potency: 22.3 µM (active)
[6]
  Potency: 35.3 µM (active)
[7]
  Potency: inactive
[8]
  Potency: inactive

## CCN[C@H](C)Cc1cccc(C(F)(F)F)c1
[1]
  Potency: inactive
[2]
  Potency: inactive
[3]
  Potency: inactive
[4]
  Potency: 2.24 µM (active)
[5]
  Potency: inactive
[9]
  Potency: inactive
[7]
  Potency: inactive
[8]
  Potency: inactive

## ClCCCCCCCl
[1]
  Potency: inactive
[2]
  Potency: inactive
[3]
  Potency: inactive
[4]
  Potency: inactive
[5]
  Potency: 39.9 µM (active)
[9]
  Potency: inactive
[6]
  Potency: 35.6 µM (active)
[7]
  Potency: inactive
[8]
  Potency: inactive

## CCN(CCO)CCO
[1]
  Potency: inactive
[2]
  Potency: inactive
[3]
  Potency: inactive
[4]
  Potency: inactive
[5]
  Potency: inactive
[6]
  Potency: inactive
[7]
  Potency: inactive
[8]
  Potency: inactive

## OCC(Cl)CCl (stereo not drawn)
[1]
  Potency: inactive
[2]
  Potency: inactive
[3]
  Potency: inactive
[4]
  Potency: inactive
[5]
  Potency: 70.1 µM (active)
[6]
  Potency: 39.4 µM (active)
[7]
  Potency: inactive
[8]
  Potency: inactive

## C[C@H](N)C(=O)c1ccccc1
[1]
  Potency: inactive
[2]
  Potency: inactive
[3]
  Potency: inactive
[4]
  Potency: 42.2 µM (active)
[5]
  Potency: 47.3 µM (active)
[6]
  Potency: 53.1 µM (active)
[7]
  Potency: inactive

## COC(=O)[C@@H](N)CCCN/C(N)=N/[N+](=O)[O-]
[1]
  Potency: inactive
[2]
  Potency: inactive
[3]
  Potency: inactive
[4]
  Potency: inactive
[5]
  Potency: inactive
[6]
  Potency: inactive
[7]
  Potency: inactive

## C[C@]12C=CC(=O)C=C1CC[C@@H]1[C@@H]2CC[C@@]2(C)[C@H]1CC[C@]2(C)O
[1]
  Potency: inactive
[2]
  Potency: inactive
[3]
  Potency: inactive
[4]
  Potency: inactive
[5]
  Potency: inactive
[6]
  Potency: inactive
[7]
  Potency: inactive
[8]
  Potency: inactive

## CNC(=O)Oc1ccccc1C(C)C
[1]
  Potency: 7.96 µM (active)
[2]
  Potency: 4.48 µM (active)
[3]
  Potency: 56.4 µM (active)
[4]
  Potency: inactive
[5]
  Potency: 39.9 µM (active)
[6]
  Potency: 35.6 µM (active)
[7]
  Potency: inactive
[8]
  Potency: inactive

## CON(C)C(=O)Nc1ccc(Br)cc1
[1]
  Potency: inactive
[2]
  Potency: inactive
[3]
  Potency: inactive
[4]
  Potency: inactive
[5]
  Potency: 35.6 µM (active)
[6]
  Potency: 5.64 µM (active)
[7]
  Potency: inactive
[8]
  Potency: inactive

## C=C(Cl)CCl
[1]
  Potency: inactive
[2]
  Potency: inactive
[3]
  Potency: inactive
[4]
  Potency: inactive
[9]
  Potency: inactive
[6]
  Potency: inactive
[7]
  Potency: inactive
[8]
  Potency: inactive

## CC(C)(C)C(=O)C(Cl)Cl
[1]
  Potency: inactive
[2]
  Potency: inactive
[3]
  Potency: inactive
[4]
  Potency: inactive
[9]
  Potency: inactive
[7]
  Potency: inactive
[8]
  Potency: inactive

## COC(=O)c1ccccc1CS(=O)(=O)NC(=O)Nc1nc(OC)cc(OC)n1
[1]
  Potency: inactive
[2]
  Potency: inactive
[3]
  Potency: inactive
[4]
  Potency: inactive
[9]
  Potency: inactive
[7]
  Potency: inactive
[8]
  Potency: inactive

## CC(C)(C)NC[C@H](O)c1ccc(O)cc1Cl
[1]
  Potency: inactive
[2]
  Potency: inactive
[3]
  Potency: inactive
[4]
  Potency: 30.9 µM (active)
[9]
  Potency: inactive
[6]
  Potency: inactive
[7]
  Potency: inactive
[8]
  Potency: inactive

## C#CCOC(=O)/C=C(C)/C=C/CC(C)CCCC(C)C (stereo not drawn)
[1]
  Potency: inactive
[2]
  Potency: inactive
[3]
  Potency: inactive
[4]
  Potency: inactive
[9]
  Potency: 31.7 µM (active)
[6]
  Potency: 28.3 µM (active)
[8]
  Potency: inactive

## O=C(O)CBr
[1]
  Potency: inactive
[2]
  Potency: inactive
[3]
  Potency: inactive
[4]
  Potency: inactive
[9]
  Potency: inactive
[6]
  Potency: inactive
[7]
  Potency: inactive
[8]
  Potency: inactive

## CCOC(=O)CC(SP(=S)(OC)OC)C(=O)OCC (stereo not drawn)
[1]
  Potency: inactive
[2]
  Potency: inactive
[3]
  Potency: inactive
[4]
  Potency: inactive
[9]
  Potency: 1.19 µM (active) and 1.38 µM (active)
[6]
  Potency: 2.24 µM (active) and 1.62 µM (active)
[7]
  Potency: inactive

## C=CC(=O)OCCN(C)C
[1]
  Potency: inactive
[2]
  Potency: inactive
[3]
  Potency: inactive
[4]
  Potency: inactive
[9]
  Potency: inactive
[6]
  Potency: inactive
[7]
  Potency: inactive
[8]
  Potency: inactive

## CCNP(=S)(OC)O/C(C)=C/C(=O)OC(C)C (stereo not drawn)
[1]
  Potency: inactive
[2]
  Potency: inactive
[3]
  Potency: inactive
[4]
  Potency: 31.7 µM (active)
[9]
  Potency: 0.633 µM (active)
[6]
  Potency: 2.52 µM (active)
[8]
  Potency: 1.26 µM (active)

## O=C(Cl)CCl
[1]
  Potency: inactive
[2]
  Potency: inactive
[3]
  Potency: inactive
[4]
  Potency: 71.4 µM (active)
[9]
  Potency: inactive
[7]
  Potency: inactive
[8]
  Potency: inactive

From PubChem BioAssay (Tox21)
